# Values joined by “and” are separate entries in the source; they are usually repeats but may differ in a detail not shown here. Equal values may be shown once. Compounds without any hit were thinned out: in the full panel of roughly 83,000, 20% have a hit.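 Activity criterion: percent growth below 10, measured after cells in 96-well plates were exposed to a single compound concentration for 48 hours.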 Active and inactive are the calls of the source.
# How the values were obtained:
# Experiment in all cases: NCI-60 one-dose screen, 48 h (100 = growth as untreated, 0 = no growth, -100 = all killed)
# Conditions in all cases: 10 µM unless noted
# MCF7 breast = system: MCF7 breast
# BT-549 breast = system: BT-549 breast
# MDA-MB-435 melanoma = system: MDA-MB-435 melanoma
# SW-620 colon = system: SW-620 colon
# HCT-116 colon = system: HCT-116 colon
# KM12 colon = system: KM12 colon
# HCC-2998 colon = system: HCC-2998 colon
compound,measurement,setting,value
O=C(O)CCCC(=O)Nn1c(Cc2ccc(Cl)cc2)n[nH]c1=O,growth,MCF7 breast,78.3% [100 µM] (inactive) and 78.8% [100 µM] (inactive)
Cc1coc2c1C(OC(=O)C(C)C)C1(C)C(C)CCC(O)C1C2=O (stereo not given),growth,MCF7 breast,21.2% [100 µM] (inactive) and 6.5% [100 µM] (active)
NS(=O)(=O)c1cc2c(cc1Cl)NC(C(Cl)Cl)NS2(=O)=O (stereo not given),growth,BT-549 breast,70.5% (inactive) and 102% (inactive)
same,growth,MDA-MB-435 melanoma,101% (inactive) and 104% (inactive)
same,growth,SW-620 colon,110% (inactive)
same,growth,MCF7 breast,93.1% (inactive) and 110% (inactive)
same,growth,HCT-116 colon,101% (inactive) and 100% (inactive)
same,growth,KM12 colon,111% (inactive)
CCCCCCCCCCCCCCCCOc1ccc(C)cc1,growth,BT-549 breast,112% (inactive)
same,growth,MDA-MB-435 melanoma,111% (inactive)
same,growth,MCF7 breast,102% (inactive)
same,growth,HCT-116 colon,108% (inactive)
same,growth,HCC-2998 colon,105% (inactive)
same,growth,KM12 colon,108% (inactive)
Cc1ccc(C)c(NC(=O)/C(=N\N)C(c2cnc3ccc([N+](=O)[O-])cc3n2)[N+](=O)[O-])c1 (stereo not given),growth,MCF7 breast,50.4% [100 µM] (inactive) and 9.64% [100 µM] (active)
CC(=O)C1=C(C)N2C(=NC3=C(CCc4ccccc43)C2c2cccc(Br)c2)S1 (stereo not given),growth,MCF7 breast,35.9% [100 µM] (inactive) and 33.8% [100 µM] (inactive)
C[C@@H]1C[C@@H]2OC(=O)[C@]3(C)[C@H]2[C@@H](OC3(C)O)[C@]2(C)C(=O)C=C[C@@H]12 (stereo not given in full),growth,MCF7 breast,-67.1% [100 µM] (active) and -81.7% [100 µM] (active)
COc1c(OC)c(OC)c2c(c1OC)c(=O)c1ccccc1n2C,growth,MCF7 breast,65.5% [100 µM] (inactive) and -50% [100 µM] (active)
O=C(Cc1cccc2ccccc12)N/N=C/c1ccc2c(c1)CCC2,growth,BT-549 breast,92.5% (inactive)
same,growth,MDA-MB-435 melanoma,7.56% (active)
same,growth,SW-620 colon,54.8% (inactive)
same,growth,MCF7 breast,80.5% (inactive)
same,growth,HCT-116 colon,66.4% (inactive)
same,growth,HCC-2998 colon,81.9% (inactive)
same,growth,KM12 colon,54.3% (inactive)
CN(C)c1ccc(/C=C(\C#N)c2ccccc2)cc1,growth,BT-549 breast,51.3% (inactive) and 52.8% (inactive) and 49.5% (inactive)
same,growth,MDA-MB-435 melanoma,-44.1% (active) and -7.42% (active) and -26.3% (active)
same,growth,SW-620 colon,18.1% (inactive) and 33.3% (inactive) and 21.8% (inactive)
same,growth,MCF7 breast,23.6% (inactive) and 24.5% (inactive) and 33% (inactive)
same,growth,HCT-116 colon,17.4% (inactive) and 27.1% (inactive) and 19.8% (inactive)
same,growth,HCC-2998 colon,-28.9% (active) and 68.2% (inactive) and 47.7% (inactive)
same,growth,KM12 colon,13% (inactive) and 38.8% (inactive) and 28.7% (inactive)
O=C(Cc1nc2ccc(C(=O)c3ccccc3)cc2[nH]c1=O)C(=O)Nc1ccccc1[N+](=O)[O-],growth,MCF7 breast,27.4% [100 µM] (inactive) and 4.17% [100 µM] (active)
COc1ccc(-c2cn[nH]c2-c2cc(OC)c(OC)c(OC)c2)cc1N,growth,BT-549 breast,30.8% (inactive) and 5.24% (active)
same,growth,MDA-MB-435 melanoma,-47.4% (active) and -19% (active)
same,growth,SW-620 colon,24.7% (inactive) and 27.7% (inactive)
same,growth,MCF7 breast,21.6% (inactive) and 15.8% (inactive)
same,growth,HCT-116 colon,3.95% (active) and 7.78% (active)
same,growth,HCC-2998 colon,13.7% (inactive) and 23% (inactive)
same,growth,KM12 colon,9.16% (active) and 16.9% (inactive)
COc1ccc2c(C)cc(N/N=C/c3ccc(C)s3)nc2c1,growth,MCF7 breast,-55.5% [100 µM] (active) and -100% [100 µM] (active)
CCOc1cc2c(cc1O)/C(=N/NS(=O)(=O)c1ccc(C)cc1)C[C@@H]1[C@@H]2CC[C@]2(C)[C@@H](O)CC[C@@H]12,growth,MCF7 breast,-3.96% [100 µM] (active)
CC1CC2(OC2C)C(=O)OC2CCN(C)C/C=C(/COC(=O)C1(C)O)C2=O (stereo not given),growth,MCF7 breast,91.6% [100 µM] (inactive) and 82.5% [100 µM] (inactive)
O=S1(=O)CC(Br)C(Br)C1 (stereo not given),growth,BT-549 breast,77.7% (inactive) and 82.9% (inactive)
same,growth,MDA-MB-435 melanoma,80.5% (inactive) and 95.1% (inactive)
same,growth,MCF7 breast,56.9% (inactive) and 63.7% (inactive)
same,growth,HCT-116 colon,18.2% (inactive) and 66.8% (inactive)
same,growth,KM12 colon,105% (inactive) and 116% (inactive)
C=C1CC2(C)CCC(OC(=O)C3(C)OC3C)C(C)(OC(C)=O)C2CC1=C(C)C (stereo not given),growth,MCF7 breast,67% [100 µM] (inactive) and 8.58% [100 µM] (active)
NC(=O)c1ccccc1OCC(O)CO (stereo not given),growth,MDA-MB-435 melanoma,90% (inactive)
same,growth,SW-620 colon,101% (inactive)
same,growth,MCF7 breast,94.1% (inactive)
same,growth,HCT-116 colon,112% (inactive)
same,growth,HCC-2998 colon,114% (inactive)
same,growth,KM12 colon,115% (inactive)
N/C(=N\N=C\c1ccc2c(c1)OCO2)N/N=C\c1ccc2c(c1)OCO2,growth,BT-549 breast,95.6% (inactive) and 67.7% (inactive)
same,growth,MDA-MB-435 melanoma,81.2% (inactive) and 65.5% (inactive)
same,growth,SW-620 colon,101% (inactive) and 75.2% (inactive)
same,growth,MCF7 breast,94% (inactive) and 56% (inactive)
same,growth,HCT-116 colon,97.6% (inactive) and 48.8% (inactive)
same,growth,HCC-2998 colon,103% (inactive) and 86.1% (inactive)
same,growth,KM12 colon,93.5% (inactive) and 70.3% (inactive)
C=C1C(=O)O[C@@H]2C[C@@]3(C)CC(=O)C=C(C)[C@@H]3C[C@H]12,growth,MCF7 breast,-74.2% [100 µM] (active) and -78.3% [100 µM] (active)
C=CCn1c2c(c3ccccc3c1=O)C(=O)c1ccccc1-2,growth,MCF7 breast,68.3% [100 µM] (inactive) and 23.2% [100 µM] (inactive)
COc1cc2c(c(OC)c1OC)-c1ccc(OC)c(=O)cc1[C@@H](NC(C)=O)CC2,growth,MDA-MB-435 melanoma,-49.9% (active) and -0.781% (active) and -50.8% (active)
same,growth,MCF7 breast,15.1% (inactive) and 15.6% (inactive) and 11.7% (inactive)
same,growth,HCT-116 colon,1.53% (active) and 0.462% (active) and 0.179% (active)
same,growth,KM12 colon,-6.61% (active) and 2.96% (active) and -29.9% (active)
CCN(CC)CCCC(C)Nc1ccnc2cc(Oc3ccccc3)ccc12 (stereo not given),growth,BT-549 breast,62.9% (inactive) and 86% (inactive)
same,growth,MDA-MB-435 melanoma,2.5% (active) and 24.4% (inactive)
same,growth,SW-620 colon,55.8% (inactive) and 79.4% (inactive)
same,growth,MCF7 breast,55.3% (inactive) and 82.7% (inactive)
same,growth,HCT-116 colon,32% (inactive) and 54.9% (inactive)
same,growth,HCC-2998 colon,90.9% (inactive) and 77.7% (inactive)
same,growth,KM12 colon,78.5% (inactive) and 87.2% (inactive)
CCCCCCCCCCCCC/C=C/[C@H]1[C@@H](C(=O)OC)N1S(=O)c1ccc(C)cc1 (stereo not given in full),growth,MCF7 breast,53.6% [100 µM] (inactive) and 36.2% [100 µM] (inactive)
O=[N+]([O-])c1ccc(Oc2ccccc2)cc1,growth,MDA-MB-435 melanoma,101% (inactive) and 131% (inactive)
same,growth,SW-620 colon,95.7% (inactive) and 94.1% (inactive)
same,growth,MCF7 breast,105% (inactive) and 95.2% (inactive)
same,growth,HCT-116 colon,98.2% (inactive) and 106% (inactive)
same,growth,HCC-2998 colon,102% (inactive) and 105% (inactive)
same,growth,KM12 colon,101% (inactive) and 105% (inactive)
CC(O)Cn1cnc2c1c(=O)n(C)c(=O)n2C (stereo not given),growth,MDA-MB-435 melanoma,109% (inactive)
same,growth,SW-620 colon,113% (inactive)
same,growth,MCF7 breast,92.8% (inactive)
same,growth,HCT-116 colon,102% (inactive)
same,growth,HCC-2998 colon,106% (inactive)
same,growth,KM12 colon,104% (inactive)
COc1ccc2cc1Oc1ccc(cc1)C[C@@H]1c3cc(c(OC)cc3CCN1C)Oc1c(OC)c(OC)cc3c1[C@H](C2)N(C)CC3,growth,MCF7 breast,35.9% [100 µM] (inactive) and -90.5% [100 µM] (active)
CCOC(=O)c1sc(N)nc1-c1ccccc1,growth,BT-549 breast,99.9% (inactive)
same,growth,MDA-MB-435 melanoma,103% (inactive)
same,growth,MCF7 breast,100% (inactive)
same,growth,HCT-116 colon,96.7% (inactive)
same,growth,HCC-2998 colon,102% (inactive)
same,growth,KM12 colon,106% (inactive)
CC(=O)NC(Cc1ccccc1)C(=O)Oc1ccc2ccccc2c1 (stereo not given),growth,BT-549 breast,110% (inactive)
same,growth,MDA-MB-435 melanoma,119% (inactive) and 107% (inactive)
same,growth,SW-620 colon,107% (inactive) and 96.7% (inactive)
same,growth,MCF7 breast,113% (inactive) and 97.8% (inactive)
same,growth,HCT-116 colon,113% (inactive) and 114% (inactive)
same,growth,KM12 colon,103% (inactive) and 94.8% (inactive)
Clc1nc(Oc2ccccc2)nc(-c2cn(-c3ccccc3)c3ccccc23)n1,growth,BT-549 breast,96.9% (inactive)
same,growth,MDA-MB-435 melanoma,38.2% (inactive)
same,growth,MCF7 breast,88.5% (inactive)
same,growth,HCT-116 colon,58.5% (inactive)
same,growth,HCC-2998 colon,74.4% (inactive)
O=C=NC(c1ccccc1)(c1ccccc1)c1ccccc1,growth,BT-549 breast,103% (inactive)
same,growth,MDA-MB-435 melanoma,108% (inactive)
same,growth,SW-620 colon,107% (inactive)
same,growth,MCF7 breast,102% (inactive)
same,growth,HCT-116 colon,93.5% (inactive)
same,growth,HCC-2998 colon,111% (inactive)
same,growth,KM12 colon,103% (inactive)
COc1ccc2cc1Oc1ccc(cc1)CC1c3cc(OC)c(cc3CCN1C)Oc1c(OC)c(OC)cc3c1C(C2)N(C)CC3 (stereo not given),growth,MCF7 breast,24.7% [75 µM] (inactive) and -97.6% [75 µM] (active)
CCOC(=O)COc1cc(-c2ccccc2)nc2cc(F)ccc12,growth,MCF7 breast,49.3% [100 µM] (inactive) and 35.8% [100 µM] (inactive)

# From PubChem BioAssay (NCI)
